Compound activity (PubChem BioAssay)
Sampled rows, rich in hits. Any-hit rate of the full collection: about 5.6%.
ALR H2O2 inh – inhibitors of human ALR sulfhydryl oxidase, primary screen, biochemical, H2O2 detection, HRP-luminol luminescence, single point. inhibition, % (no concentration beside the values). 3.8% of 290,000 active. purified ALR, DTT oxidation;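 active = mean replicate inhibition above about 79%, with every replicate also reaching it, limit read from the data; inconclusive = only one of the two criteria met; inactive = mean below limit and not every replicate reaching it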
Target sequence (P55789 whole entry, looked up): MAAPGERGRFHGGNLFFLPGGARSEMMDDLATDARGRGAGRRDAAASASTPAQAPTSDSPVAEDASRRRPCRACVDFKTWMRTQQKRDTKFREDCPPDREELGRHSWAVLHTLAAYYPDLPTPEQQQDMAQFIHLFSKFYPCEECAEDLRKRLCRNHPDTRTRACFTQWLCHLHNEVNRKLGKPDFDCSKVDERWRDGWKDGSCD
PfGluPho inh – PfG6PD enzyme inhibitors, primary screen, biochemical, fluorescence intensity, uHTS; glucose-6-phosphate dehydrogenase-6-phosphogluconolactonase (Plasmodium falciparum 3D7); PfGluPho enzyme, NADPH resazurin-diaphorase fluorescence; inhibition, % at 20 µM; 0.78% of 350,000 active; AID 504690, 2011;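 active = inhibition reaching at least a set limit at 20 µM in the primary screen, cut at about 59% in these data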
H9c2 protect – cardioprotection against H2O2-induced cell death, primary screen, uHTS, H9c2 cells, ATPLite luminescence; H9c2 cardiomyocytes, H2O2 injury protection, 2 h; protection from H2O2 cell death, % at 20 µM; 0.63% of 360,000 active;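 active = compounds giving at least 50% protection of heart cells from peroxide-induced death in the single-dose screen, raw or plate-pattern-corrected value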
PHOSPHO1 inh – PubChem AID 1565; Phosphoethanolamine/phosphocholine phosphatase (Homo sapiens), Q8TCT1; recombinant PHOSPHO1, absorbance phosphatase assay; inhibition, % at 13.3 µM; 1.1% of 290,000 active; in the data active = inhibition above about 60%
Target sequence (Q8TCT1 whole entry, looked up): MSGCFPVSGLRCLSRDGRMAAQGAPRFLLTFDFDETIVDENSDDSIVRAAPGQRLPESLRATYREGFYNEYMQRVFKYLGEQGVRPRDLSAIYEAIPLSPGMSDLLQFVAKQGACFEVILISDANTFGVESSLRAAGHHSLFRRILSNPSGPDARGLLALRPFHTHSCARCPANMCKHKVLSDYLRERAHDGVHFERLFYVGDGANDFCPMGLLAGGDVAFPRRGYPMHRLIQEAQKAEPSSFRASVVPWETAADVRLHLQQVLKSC
PfM18AAP inh – PfM18AAP inhibitors, malaria aminopeptidase, primary screen, biochemical, QFRET, recombinant enzyme. M18 aspartyl aminopeptidase (Plasmodium falciparum 3D7). H-Glu-NHMec fluorogenic cleavage. inhibition, % at 7.35 µM. 1.2% of 290,000 active. AID 1822, 2009;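 active = inhibition above the campaign mean inhibition over all tested compounds plus 3 SD, cut at about 28% in these data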
A number is an active result; - = inactive; ? = inconclusive; . = no result shown.

SMILES	ALR H2O2 inh	PfGluPho inh	H9c2 protect	PHOSPHO1 inh	PfM18AAP inh
C(=N\Nc1ncnc2ccccc12)/c1ccccc1	97	-	-	-	-
CCCn1c(=O)c(C(=O)NCCc2ccc(Cl)cc2)c(O)c2ccccc21	-	-	54	-	-
Cc1nc(C)c(CC(=O)N/N=C/c2ccc(O)cc2)c(=O)[nH]1	90.1	-	-	-	-
CN(C)S(=O)(=O)c1ccc(NC(=O)CSc2nnc(-c3ccco3)o2)cc1	-	-	-	.	.
O=C(CSc1nc2ccccc2s1)N1CCOCC1	97	-	-	-	-
CCNC(=O)C1CCCN(C(=O)c2ccccc2F)CC1 (configuration not stated)	.	.	-	.	.
CCC(=O)Nc1nnc(SCC(=O)NCC2CCCO2)s1 (configuration not stated)	-	-	-	-	-
O=C(C1CCN(S(=O)(=O)c2ccccc2)CC1)N1CCC1	-	-	-	.	.
COc1ccc(C)cc1NCc1ccc([N+](=O)[O-])cc1	99	-	-	-	-
O=c1/c(=C\c2cccc(O)c2)sc2nc(-c3ccccc3)c(-c3ccccc3)n12	.	-	-	-	-
Cc1cccn2c(=O)nc(SCC(=O)N3CCN(c4ccccc4)CC3)nc12	86	-	-	.	.
CC(=O)/C=C(\C)Nc1ccccc1O	-	-	-	-	29.0
Cc1ccc(/C=N/NC(=O)CNC(=O)c2cccs2)cc1	-	-	-	66	-
CC(C)Cn1c(-c2ccncc2)n[nH]c1=S	87	-	-	-	-
COc1cc2nc(Nc3ccc(F)cc3)nc(N)c2cc1OC	-	-	54.9	-	-
CN1CC(C(=O)Nc2ccc(F)c(Cl)c2)CC1=O (configuration not stated)	-	-	-	-	-
COc1ccc(-c2noc(CSc3nc4ccccc4c(=O)n3-c3ccccc3)n2)cc1OC	-	-	-	-	-
COc1ccc(Cl)cc1NC(=O)C1Cc2ccccc2CN1S(C)(=O)=O (configuration not stated)	-	-	-	-	28
Cn1ccnc1SCC(=O)Nc1cc(S(=O)(=O)N2CCOCC2)ccc1Cl	98	-	-	-	-
CCCC(=O)Nc1nc2ccc(S(N)(=O)=O)cc2s1	98.8	-	-	-	-
CCOC(=O)/C(=N\Nc1ccccc1Cl)N(C)C1CCCCC1	98.5	-	-	-	-
CCNC(=O)/C=C/c1ccccc1[N+](=O)[O-]	-	-	-	-	-
CCCC1CCC(c2ccc(/C(N)=N/O)cc2)CC1 (configuration not stated)	93.5	-	-	-	-
Cc1ccc(-n2c(-c3ccncc3)n[nH]c2=S)cc1	-	-	-	-	-
COc1cc(/C=N/NC(=O)Cn2cnc3ccccc3c2=O)ccc1O	83.9	-	-	-	-
SMILES	ALR H2O2 inh	PfGluPho inh	H9c2 protect	PHOSPHO1 inh	PfM18AAP inh
CCn1c(CC(=O)Nc2ccc(Cl)cc2)nnc1SCC(=O)N1CCOCC1	.	-	-	-	-
CC(=O)Nc1cccc(-c2csc(C(O)c3ccc(F)c(F)c3)n2)c1 (configuration not stated)	.	.	-	.	.
COCCN(C(=S)Nc1ccc(OC)cc1)C1CCN(C(C)C)CC1	-	-	-	-	-
O=C1CSC(c2cccnc2)N1c1ccccc1 (configuration not stated)	96	-	-	-	-
O=C1C=CC(=O)N1c1cccc(-c2ccccc2)c1	.	97.9	-	78.2	-
Cc1cccc(-n2c(CNC(=O)c3ccc(S(=O)(=O)N4CCCC4)cc3)n[nH]c2=S)c1	-	-	-	80	-
COC(=O)C1=C2SC(C)C(=O)N2C(N)=C(C#N)C1c1ccc(OC)c(OC)c1 (configuration not stated)	-	-	-	-	30
CCc1nnc(SCC(=O)NC2CC2)n1CC	-	-	-	-	-
O=C1NC[C@@H](c2ccccc2)OC(=O)[C@@H](Cc2ccc(F)cc2)C/C=C\C[C@@H]1CC(=O)N(CCO)Cc1ccccc1	-	-	-	.	.
O=C(NNC(=O)C1CC1)c1cc(=O)[nH]c2ccccc12	-	-	-	.	.
Cc1cc(=O)oc2cc(NC(=O)C(CCCN=C(N)N)NC(=O)OCc3ccccc3)ccc12 (configuration not stated)	-	-	-	-	-
O=C(COc1ccccc1)NNc1c2ccccc2nc2ccccc12	98	-	-	-	-
O=C(COC(=O)CNS(=O)(=O)c1ccc(Br)cc1Cl)Nc1ccc(N2CCOCC2)cc1	99	-	-	.	.
Cc1ccc(C(=O)N/C(=C/c2ccc(N(C)C)cc2)C(=O)NCC2CCCO2)cc1 (configuration not stated)	87	-	-	-	-
COc1ccccc1NC(=O)N1CCC(c2nc3ccccc3o2)CC1	.	-	-	-	-
CC(NC(=O)C1CCN(C(=O)Nc2ccccc2)CC1)c1ccccc1 (configuration not stated)	.	-	-	.	.
O=C(c1ccco1)N1N=C(c2cccs2)CC1c1cc([N+](=O)[O-])ccc1O (configuration not stated)	-	-	-	61.0	-
CC1CC(C)CN(C(=O)CSCC(=O)Nc2nc(-c3cccs3)cs2)C1 (configuration not stated)	98.6	-	-	-	-
CCCCOc1ccc(CN2CCCCC2)cc1	-	-	-	-	-
O=C(O)CCc1ccc(-c2ccccc2)n1-c1ccc(C(=O)O)cc1	-	-	-	-	-
C[C@H](O)[C@@H]1CN2CCc3c([nH]c4ccc(-c5ccc6c(c5)OCO6)cc34)[C@@H]2C[C@@H]1N(C)C(=O)NC1CCCCC1	.	-	-	.	.
Cc1cc(NC(=S)Nc2ccc(C)c(Cl)c2)n[nH]1	97	-	-	-	-
Cc1c(C)n(C(=O)CSc2nccn2C)c2ccccc12	-	-	-	61.1	-
CC(=O)OC[C@@H]1CN(Cc2cccc(C(F)(F)F)c2)C[C@H](n2cnc3c(NCc4ccco4)ncnc32)O1	.	.	-	.	.
COc1ccc(/C=N/Nc2ccccn2)c(OC)c1OC	98.6	-	-	-	-
CSc1nc2cc(Oc3cccc(Cl)c3Cl)c(Cl)cc2[nH]1	-	-	-	-	-
C[C@H]1Cn2cnc(C(=O)NCc3ccc(CNC(=O)OC(C)(C)C)cc3)c2C(=O)N1	.	-	-	.	.
COc1cc(C)c(C(=O)Oc2cc(C)c(C(=O)O)c(O)c2C)c(OC)c1C	89.3	-	-	-	-
Cc1sc2ncnc(N3CCC(C(=O)N(C)CC(=O)Nc4ccccc4Cl)CC3)c2c1C	-	-	-	.	-
CCOc1ccc(NC(=O)CSc2nc(=O)n(CCN3CCOCC3)c3c2CCCC3)cc1	-	-	-	.	.
